# Screens as filed in PubChem BioAssay.
# TDP1 cell noCPT – qHTS for Inhibitors of human tyrosyl-DNA phosphodiesterase 1 (TDP1): qHTS in cells in absence of CPT; DT40 Tdp1-/- hTDP1 cells, no CPT, ATP luminescence, 48 h; actives 15% (n = 420,000); AID 686978, 2013; Potency, µM (titrated, usually from 46.2 µM), for inactives: at the top dose activity change, negative = growth inhibition, usual class: inhibitors; note: potency is the fitted concentration of half-maximal effect; nearly all actives have a fitted effect of over 55% in size
#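 Stably hTDP1-transfected Tdp1-null chicken DT40 cells were treated with library compounds minus camptothecin and grown for at least 48 hr at 37 °C, after which cellular ATP was quantified by luminescence.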
# HT1080 IDH1KD tx – toxicity to HT-1080 IDH1 knockdown cells (counter line); HT-1080 IDH1 knockdown viability, ATP luminescence, 48 h; Potency, µM (titrated, usually from 46.1 µM), without a hit: at the top dose activity, negative = toxicity, usual class: cytotoxic; actives 2% (n = 360,000); AID 686971;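 note: potency is the fitted concentration of half-maximal effect; 0% = DMSO wells and -100% = cell-free medium wells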
#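 CellTiter-Glo luminescence after 48 h compound exposure at 37 degrees C of IDH1-knockdown HT-1080 cells in 5% FBS RPMI. %Activity scaled between DMSO wells and cell-free media wells, with curves fitted and assigned curve classes.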
# TDP1 cell CPT – DT40-hTDP1 cell growth loss with CPT; Potency, µM (highest dose often 46.2 µM), inactives show top-dose activity change, negative = growth inhibition, most hits filed as inhibitors; actives 12% (n = 420,000); chicken DT40 Tdp1-/-;hTDP1 cells + 20 nM CPT, ATP luminescence, 48 h; AID 686979; note: potency is the fitted concentration of half-maximal effect; nearly all actives have a fitted effect of over 55% in size
#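 Chicken DT40 Tdp1-/- cells stably complemented with human TDP1 were seeded at 400 cells/well in medium containing 20 nM camptothecin, exposed to pin-transferred compounds, and grown at 37 °C for at least 48 hr. Viability was read as ATP luminescence.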
# IL1B secr inh – blocks inflammasome-driven IL-1 beta release. THP-1 LPS/ATP IL-1B secretion, AlphaLISA, 16 h; stronger effect = lower value. AID 743279. actives 4.7% (n = 360,000). activity change, % at 57.5 µM; in the data active = activity change below about -50%; inconclusive = mostly about -30% to -49%
#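 THP-1 cells pretreated 1 hr with compounds (up to 57.5 uM final), then stimulated with LPS (250 ng/mL final) plus ATP (1.25 mM final); secreted IL-1B measured by AlphaLISA after 16 hr, decreased signal indicating inhibition.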
# HT1080NT lethal – kills 2HG-producing HT-1080-NT fibrosarcoma cells; HT-1080-NT fibrosarcoma viability, CellTiter-Glo ATP luminescence, 48 h; Potency, µM (doses to about 46.1 µM), without a hit: at the highest dose activity, negative = less viability, usual class: cytotoxic; actives 1.6% (n = 360,000); AID 686970;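 note: NT is the 2HG producing partner of a matched IDH1 knockdown line; potency is the fitted concentration of half-maximal effect; 0% = DMSO-treated cells and -100% = media-only wells without cells; nearly all actives have a fitted effect of over 55% in size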
#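 750 cells/well, RPMI + 5% FBS; 2 h settle, compound pin-transfer, 48 h at 37 degrees C. CellTiter-Glo 10 min RT, luminescence. Normalized to DMSO and media-only wells.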
# * marks the source's active call; other numbers are inactive results; ? = inconclusive; · = not tested or not shown; [ ] = another dose, or the depositor's remark. Shown are actives, neighbours in structure and some others; about 19% of the full set was active somewhere. Unless noted, calls come from the whole dose curve; as a rule, active = well fitted curve in the direction sought with a large enough effect; inconclusive = small, poorly fitted or top-dose-only effect, or another doubt; inactive = no such curve, though single readings can be large; an effect the other way counts as inactive or inconclusive. Unless noted, % is set by controls: 0 for no effect and ±100 for the full control effect.
SMILES,TDP1 cell noCPT,HT1080 IDH1KD tx,TDP1 cell CPT,IL1B secr inh,HT1080NT lethal
COc1ccc(CC(=O)Nc2cccc3ncccc23)cc1OC,-6.4%,11.7%,16.2%,14.3,0.1%
CC(C)C(NC(=O)c1ccoc1)c1nnc2n1CCN(C(=O)/C=C/c1ccc(F)cc1)CC2 (stereo not drawn),-21.2%,·,1.1%,·,·
COc1ccc(-c2cc(C)no2)cc1S(=O)(=O)Nc1c(C)cc(C)cc1C,20.6µM*,·,?,·,·
COn1c(=S)[nH]c2ccccc2c1=O,-1.9%,-2.8%,-4.8%,-19.4,0.1%
Cc1cc(C)c(S(=O)(=O)NCC(c2ccco2)N2CCN(c3ccccc3)CC2)c(C)c1 (stereo not drawn),25.9µM*,·,23.1µM*,·,·
O=C(CN1C(=O)NC2(CCCC2)C1=O)Nc1ccc(F)c(Cl)c1,-10.9%,-1.6%,15.9%,-5.5,-10.3%
Cc1cc(OCCn2cc(C(=O)c3cccs3)c3ccccc32)ccc1Cl,16.4µM*,·,16.4µM*,·,·
Cc1ccc(NC(=O)C(Cc2ccccc2)n2cccc2)cc1 (stereo not drawn),23.1µM*,-10.8%,?,?,-21.7%
O=C(NCC1CCN(c2ccc(S(=O)(=O)N3CCOCC3)cc2)CC1)Nc1ccccc1,23.1µM*,-2.6%,?,0.0,-0.7%
CCN(CC)S(=O)(=O)c1ccc(C(=O)NCC(c2cccs2)N2CCOCC2)cc1 (stereo not drawn),-15.1%,6.9%,?,-1.5,-11.6%
CSc1ncnc2c1ncn2CCCNCc1ccccc1,-14.2%,3.4%,15.0%,-12.7,5.6%
N#Cc1cc(C#N)c(SCC(=O)N2CC(=O)Nc3ccccc32)nc1N,20.6µM*,?,20.6µM*,-17.9,-14.4%
Cc1ccc(OC(=O)CCNC(=O)c2ccccc2Cl)c(Br)c1,-16.7%,4.1%,-4.1%,-9.2,20.6%
CN(C)C(=O)c1ccc(NC(=O)c2ccccc2SCC(=O)N2CCCC2)cc1,-2.4%,9.6%,9.3%,0.0,3.0%
Cc1cccc2cc(C#N)c(N3CCC(O)CC3)nc12,?,4.9%,?,-16.5,-0.4%
COc1ccc(CNC(=O)c2ccc(CNS(=O)(=O)c3ccc(F)cc3)cc2)cc1,6.7%,·,-11.9%,·,·
Nc1ccc(C(=O)OCC(=O)NC(=O)c2ccccc2)cc1[N+](=O)[O-],-9.5%,18.8%,21.3%,17.0,12.7%
CC(=O)Nc1ccc(/C=C(\C#N)C(=O)NC2CCCCC2)cc1,?,0.1%,-8.8%,-85.5*,-2.6%
COC(=O)c1ccc(Cn2c(=O)cc(C)c3c(C)nn(C)c32)cc1,16.4µM*,·,10.3µM*,·,·
COc1ccc(NS(=O)(=O)c2cc(-c3cnc(C4CC4)o3)ccc2C)cc1,4.61µM*,20.6µM*,6.51µM*,-1.2,?
COc1ccc(NC(=O)c2ccc3c(c2)CCN3S(=O)(=O)c2ccccc2)cc1,?,-11.1%,?,-56.1*,-19.3%
COc1cccc(-c2nnc(SCC(=O)N3CCCc4ccccc43)o2)c1,-14.1%,-2.9%,-4.6%,8.7,-9.5%
CC1(C)[C@@H](O)CC[C@]2(C)C3C(=O)C=C4C5C[C@@](C)(C(=O)O)CC[C@]5(C)CC[C@@]4(C)[C@]3(C)CC[C@@H]12 (stereo partly drawn),-7.4%,·,5.4%,·,·
CCCCN(C(=O)c1cc(=O)[nH]c2ccccc12)c1c(N)n(CCCC)c(=O)[nH]c1=O,2.5%,12.4%,-0.6%,-11.0,-3.5%
Cc1nc(N)sc1-c1csc(Nc2ccc(Cl)cn2)n1,?,?,?,18.0,?
SMILES,TDP1 cell noCPT,HT1080 IDH1KD tx,TDP1 cell CPT,IL1B secr inh,HT1080NT lethal
O=C1CC2(CCN(C(=O)c3ccccc3Cl)CC2)Oc2ccccc21,?,5.5%,?,-18.4,1.6%
O=c1cc(CN2CCN(c3ccccc3F)CC2)c2cc(O)c(-c3ccccc3)cc2o1,6.51µM*,8.9%,?,32.1,20.4%
Cc1ccc(Cl)cc1-c1cc(C(=O)Nc2ccc(F)cc2)[nH]n1,20.6µM*,?,23.1µM*,-60.1*,?
Cc1ccc([N+](=O)[O-])cc1N/C=C1\CCc2ccccc2C1=O,?,-5.0%,20.6µM*,7.2,-8.6%
O=C1c2ccccc2-c2n[nH]c3cccc1c23,21.1µM*,?,8.91µM*,-77.1*,-15.3%
O=C(Cc1csc2nc(-c3ccccc3)cn12)NCc1ccc(F)cc1,-11.0%,·,-14.7%,·,·
COc1cccc(CN2CCC(C)(Oc3cccc(Cl)c3)C2)c1OC (stereo not drawn),16.4µM*,-27.8%,?,12.1,?
O=C1CC(c2ccccc2)Sc2ccccc2N1 (stereo not drawn),10.3µM*,-8.2%,13µM*,0.0,-4.1%
CCCNc1c(NC(C)=O)c(=O)oc2ccccc12,10.2%,4.7%,-15.6%,-1.2,7.9%
CCOC(=O)c1ccc(NC(=O)c2nsc3ccccc23)cc1,?,·,18.4µM*,·,·
CCOC(=O)c1c(C)oc2c(Cl)cc(NS(=O)(=O)c3ccc(Cl)c(C)c3)cc12,25.9µM*,·,?,·,·
c1ccc2c(-c3cnc4cccnn34)cncc2c1,-28.1%,17.8%,?,-19.1,18.5%
COc1ccc(/C=N/Nc2ccccc2)cc1Cn1nc(C)c([N+](=O)[O-])c1C,-19.8%,?,-4.4%,-15.9,?
Cc1ccc(-n2ncc(C(=O)NCCN3CCc4ccccc4C3)c2C2CCNCC2)cc1C,20.6µM*,·,20.6µM*,·,·
